# Assay results as given in PubChem BioAssay (EPA / NIEHS).
# Several values for one entry are separate records, joined by “and”; a condition that tells them apart may be missing. Equal values may be shown once. Inconclusive results are not listed. Activity calls are given as the source filed them. Rule for the calls, unless noted: active = hit-call score of the fitted dose curve at least 0.9, where 1 is the maximum; inconclusive = response in the unintended direction; inactive = score below 0.9.
# Assays:
# [1] = molecular target: THRB (gene 7068) (UniProt P10828); assay: TOX21_TRB_COA_Agonist_Followup_ratio: Tox21 Thyroid Hormone Receptor beta Agonism through Coactivator Recruitment Follow-Up Assay, Ratio (AID 2283963; active = hit-call score of the fitted dose curve at least 0.9, where 1 is the maximum; inactive = score below 0.9)
# Method in brief: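 Cell-free TR-FRET coactivator recruitment: GST-tagged TRβ LBD (5.0 nM) with 0.10% BSA incubated with compound, then fluorescein-SRC-2 peptide (200 nM) and Tb-anti-GST antibody (2 nM) added. 520:495 nm ratio normalized to DMSO (0%) and T3 (100%).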
# [2] = molecular target: Retinoic acid receptor RXR-alpha (Homo sapiens) (UniProt P19793); assay: TOX21_TR_RXR_BLA_Agonist_Followup_ratio: Tox21 Thyroid Hormone Receptor beta Retinoid X Receptor alpha (RXRa) Agonism Beta-lactamase (BLA) Follow-Up Assay, Ratio (AID 2283968)
# Excerpt: GeneBLAzer RXRa-UAS-bla HEK293T assay (RXRa-bla) (ThermoFisherScientific Catalog No. K1697) was run in qHTS 1536 well format as a secondary assay for specificity of response in the TOX21_TR_GH3_LUC_Agonist assay.TOX21_TR_RXR_BLA_Agonist_Followup_ratio is an assay readout measuring reporter gene via receptor activity and designed using inducible reporter (beta lactamase induction) detected with GAL4 b-lactamase reporter gene. The signal is derived from the ratio of cleaved (ch2) to uncleaved (ch1) reporter gene substrate used as the measure of target activity.Data from the assay component TOX21_TR_RXR_BLA_Agonist_Followup_ratio was analyzed into 1 assay endpoint. This assay endpoint, TOX21_TR_RXR_BLA_Agonist_Followup_ratio, was analyzed in the positive analysis fitting direction relative to DMSO as the negative control and baseline of activity. […] Furthermore, this assay endpoint can be referred to as a primary readout, because this assay has produced multiple assay endpoints and this ratio serves a reporter gene function to understand target activity. […]
# After5-h incubation at 37C/5% CO2 for cell attachment, 23 nL of follow-up compounds dissolved in DMSO, 11 concentrations in triplicate, and the positive control (9-cis retinoic acid) were transferred to the assay plates using a Pintool station. […] Data were expressed as the ratio of 460:530 nm.
# [3] = TOX21_TR_RXR_BLA_Agonist_Followup_viability: Viability Assessment in the Tox21 Thyroid Hormone Receptor beta Retinoid X Receptor alpha (RXRa) Agonism Beta-lactamase (BLA) Follow-Up Assay (AID 2283970)
# Excerpt: GeneBLAzer RXRa-UAS-bla HEK293T assay (RXRa-bla) (ThermoFisherScientific Catalog No. K1697) was run in qHTS 1536 well format as a secondary assay for specificity of response in the TOX21_TR_GH3_LUC_Agonist assay.TOX21_TR_RXR_BLA_Agonist_Followup_viability is a component of the TOX21_TR_RXR_BLA_Agonist_Followup assay. This component measures cell viability using the CellTiter-Glo Luciferase-coupled ATP quantitation.The assay component endpoint TOX21_TR_RXR_BLA_Agonist_Followup_viability was analyzed with bidirectional fitting relation to DMSO as the negative control and baseline of activity. Using a type of viability reporter, loss-of-signal activity can be used to understand changes in viability. […]
# Cell Media Required: Growth (90% DMEM/F-12, 10% Fetal Bovine Calf Serum, 100U/ml Penicillin, 100 ug/ml Streptomycin), Assay (10ng/mL sodium selenite, 10 ug/mL humanapo-transferrin, 10 uM ethanolamine, 10 ug/mL insulin, 500 ug/mL bovine serum albumin (BSA))Assay Protocol: RXRa-bla cells were seeded at 2,500/well in 6 uL of the assay medium containing phenol red-free DMEM with 2% charcoal-stripped FBS in 1,536-well black-wall/clear-bottom plates (Greiner Bio-One North America) usinga Multidrop Combi dispenser. […] After 2-h incubation at room temperature, the fluorescence intensity was measured using an Envision plate reader (Perkin Elmer). Data were expressed as the ratio of 460:530 nm.
# [4] = system: DIO1 (gene 1733); assay: CCTE_GLTED_hDIO1: CCTE's human Deiodinase 1 (DIO1) Inhibition Assay, Great Lakes Toxicology and Ecology Division (GLTED) Lab (AID 2283987);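 note: isolated human DIO1 enzyme in a cell-free setup rather than cells; enzyme activity read as free iodide liberated from substrate via Sandell-Kolthoff colorimetry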
# Description: CCTE_GLTED_hDIO1 is a cell-free, single-readout assay designed to test the inhibitory activity of chemicals toward human iodothyronine Deiodinase type 1 (DIO1) enzyme. Enzyme is incubated in presence of test chemical for 3 hours during which uninhibited enzyme liberates free iodide from substrate. Free iodide is measured in a second step using the Sandell-Kolthoff method.CCTE_GLTED_hDIO1 is the assay component measured from the CCTE_GLTED_hDIO1 assay. It is designed to make measurements of enzyme activity, a form of enzyme reporter, as detected with absorbance signals by spectrophotometry.Data from the assay component CCTE_GLTED_hDIO1 was analyzed into 1 assay endpoint. This assay endpoint, CCTE_GLTED_hDIO1, was analyzed in the positive analysis fitting direction relative to DMSO as the negative control and baseline of activity. Using a type of enzyme reporter, loss-of-signal activity can be used to understand changes in the enzymatic activity as they relate to the gene DIO1. Furthermore, this assay endpoint can be referred to as a primary readout, because the performed assay has only produced 1 assay endpoint. To generalize the intended target to other relatable targets, this assay endpoint is annotated to the 'deiodinase' intended target family, where the subfamily is 'deiodinase Type 1'.
# […] assay, developed at Great Lakes Toxicology and Ecology Division (GLTED) within the EPA's Center for Computational Toxicology and Exposure (CCTE), is designed to test the chemicals' ability to inhibit DIO1. Assay is based on iodide release measured by the Sandell-Kolthoff method and is run in 96-well plate format with assay plates run in triplicate (n=3). The method used for the deiodinase assay was largely based on Renko et al. (2012, 2015). These works describe the utilization of the SK reaction to measure deiodinase-liberated iodide in a 96-well-plate format. The SK reaction is based on the reduction of the yellow-colored cerium IV to the non-colored cerium III by arsenic, with the rate of this reaction increased in the presence of iodide in a concentration-dependent manner (Sandell and Kolthoff, 1937). Iodinated test chemicals can interfere as competitive inhibitors, or if the stock chemical has contaminating free-iodide present. Other chemicals, e.g.: nitrite, iron, and thiocyanate can interfere with the Sandell-Kolthoff reaction (see Sandell and Kolthoff, 1937).
# [5] = molecular target: Nucleoli Translocation, AR (gene 367) (UniProt P10275); assay: UPITT_HCI_U2OS_AR_TIF2_Nucleoli_Antagonist: University of Pittsburgh U2OS Androgen Receptor-Transcriptional Intermediary Factor 2 (AR-TIF2) Antagonism High Content Imaging Assay for Nucleoli Translocation (AID 2283997)
# Method in brief: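 An antagonist-mode imaging screen: engineered U2OS (AR-RFP, TIF2-GFP) exposed to 20 uM compound, 0.2% DMSO. Activity reflects nucleolar red fluorescence change relative to DHT baseline.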
# [6] = molecular target: Nucleoli Translocation, AR (gene 367) (UniProt P10275); assay: UPITT_HCI_U2OS_AR_TIF2_Nucleoli_Agonist: University of Pittsburgh U2OS Androgen Receptor-Transcriptional Intermediary Factor 2 (AR-TIF2) Agonism High Content Imaging Assay for Nucleoli Translocation (AID 2283998)
# Method in brief: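 Nucleolar translocation of AR-RFP, with TIF2-GFP coexpressed in human osteosarcoma U2OS, imaged by high-content fluorescence. Compounds tested singly at 20 uM final, confirmed in triplicate, then titrated 0.195–50 uM final; gain-of-signal relative to DMSO.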
# [7] = molecular target: Ratio of Nucleoli Translocation and Cytoplasm, AR (gene 367) (UniProt P10275); assay: UPITT_HCI_U2OS_AR_TIF2_Nucleoli_Cytoplasm_Ratio_Antagonist: University of Pittsburgh U2OS Androgen Receptor-Transcriptional Intermediary Factor 2 (AR-TIF2) Antagonism High Content Imaging Assay for Ratio of Nucleoli Translocation and Cytoplasm (AID 2283999);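 note: antagonists lower the DHT-driven ratio of nucleolar to cytoplasmic red signal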
# Method in brief: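 This antagonist-mode endpoint tracks AR-RFP localisation, the nucleolus-to-cytoplasm intensity ratio, in TIF2-GFP-coexpressing U2OS cells. DMSO stays at or below 0.5%; testing spans 20 uM single-dose and 0.195–50 uM series, with DHT setting the activity baseline.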
# [8] = molecular target: THRB (gene 7068) (UniProt P10828); assay: TOX21_TRB_COA_Antagonist_Followup_ratio: Tox21 Thyroid Hormone Receptor beta Antagonism through Coactivator Recruitment Follow-Up Assay, Ratio (AID 2283967)
# Method in brief: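 Coactivator (SRC-2) recruitment to purified GST-TRβ ligand-binding domain is monitored by terbium-to-fluorescein energy transfer, emission ratio 520:495 nm. DMSO wells define 0% and T3 wells 100% activity.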
# [9] = molecular target: Retinoic acid receptor RXR-alpha (Homo sapiens) (UniProt P19793); assay: TOX21_TR_RXR_BLA_Antagonist_Followup_ratio: Tox21 Thyroid Hormone Receptor beta Retinoid X Receptor alpha (RXRa) Antagonism Beta-lactamase (BLA) Follow-Up Assay, Ratio (AID 2283972)
# Method in brief: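 After 5 h attachment at 37C, HEK293T RXRa-bla cells (2,500/well, 2% charcoal-stripped FBS, no phenol red) received compounds at 11 concentrations in triplicate for 16 h. Beta-lactamase read as 460:530 nm ratio after 2 h RT substrate loading.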
# [10] = TOX21_TR_RXR_BLA_Antagonist_Followup_viability: Viability Assessment in the Tox21 Thyroid Hormone Receptor beta Retinoid X Receptor alpha (RXRa) Antagonism Beta-lactamase (BLA) Follow-Up Assay (AID 2283979)
# Method in brief: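 RXRa-UAS-bla HEK293T cells seeded 2,500/well in phenol red-free DMEM with 2% charcoal-stripped FBS, attached 5 h, then exposed to compounds at 11 concentrations in triplicate for 16 h at 37C/5% CO2. Viability read by CellTiter-Glo ATP luminescence; bidirectional fit versus DMSO.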
# Sequence of Ratio of Nucleoli Translocation and Cytoplasm, AR (gene 367) (P10275 whole entry, looked up): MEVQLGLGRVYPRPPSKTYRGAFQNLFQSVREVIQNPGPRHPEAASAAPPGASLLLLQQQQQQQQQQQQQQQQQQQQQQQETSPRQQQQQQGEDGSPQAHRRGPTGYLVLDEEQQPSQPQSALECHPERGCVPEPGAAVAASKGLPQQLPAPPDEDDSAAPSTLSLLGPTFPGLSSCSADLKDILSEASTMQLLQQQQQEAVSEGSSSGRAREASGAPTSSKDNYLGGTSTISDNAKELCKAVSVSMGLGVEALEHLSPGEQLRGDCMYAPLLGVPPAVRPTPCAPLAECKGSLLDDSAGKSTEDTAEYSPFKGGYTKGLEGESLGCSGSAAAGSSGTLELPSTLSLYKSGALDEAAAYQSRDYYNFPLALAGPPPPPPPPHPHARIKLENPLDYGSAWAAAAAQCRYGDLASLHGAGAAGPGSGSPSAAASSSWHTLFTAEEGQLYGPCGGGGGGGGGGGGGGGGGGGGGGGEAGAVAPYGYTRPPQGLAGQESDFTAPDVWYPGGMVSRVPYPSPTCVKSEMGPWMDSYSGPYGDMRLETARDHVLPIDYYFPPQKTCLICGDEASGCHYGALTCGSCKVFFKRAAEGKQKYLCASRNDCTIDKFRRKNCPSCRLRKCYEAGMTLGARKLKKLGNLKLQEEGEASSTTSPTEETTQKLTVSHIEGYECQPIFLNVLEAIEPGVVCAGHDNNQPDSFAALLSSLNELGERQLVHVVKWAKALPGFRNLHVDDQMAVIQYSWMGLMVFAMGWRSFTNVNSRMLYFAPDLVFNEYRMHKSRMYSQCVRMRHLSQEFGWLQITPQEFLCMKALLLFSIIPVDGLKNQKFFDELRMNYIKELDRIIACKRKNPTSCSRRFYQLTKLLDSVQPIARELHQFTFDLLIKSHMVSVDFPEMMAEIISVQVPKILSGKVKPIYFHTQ
# Sequence of Nucleoli Translocation, AR (gene 367) (P10275 whole entry, looked up): as above
# Sequence of Retinoic acid receptor RXR-alpha (Homo sapiens) (P19793 whole entry, looked up, the tested form may be a part): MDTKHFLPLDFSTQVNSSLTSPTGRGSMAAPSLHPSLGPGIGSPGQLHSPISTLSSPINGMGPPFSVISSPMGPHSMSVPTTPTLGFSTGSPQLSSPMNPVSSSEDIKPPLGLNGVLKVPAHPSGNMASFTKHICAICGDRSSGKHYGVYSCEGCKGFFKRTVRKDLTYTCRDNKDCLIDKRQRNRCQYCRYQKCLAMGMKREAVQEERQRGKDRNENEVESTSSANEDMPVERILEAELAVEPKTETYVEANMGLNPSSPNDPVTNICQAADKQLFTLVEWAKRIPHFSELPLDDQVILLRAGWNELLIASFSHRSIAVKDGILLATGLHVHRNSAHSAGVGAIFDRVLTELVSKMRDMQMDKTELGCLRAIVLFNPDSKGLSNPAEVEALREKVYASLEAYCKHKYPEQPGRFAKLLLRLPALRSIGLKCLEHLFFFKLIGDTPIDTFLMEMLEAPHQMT
# Sequence of THRB (gene 7068) (P10828 whole entry, looked up, the tested form may be a part): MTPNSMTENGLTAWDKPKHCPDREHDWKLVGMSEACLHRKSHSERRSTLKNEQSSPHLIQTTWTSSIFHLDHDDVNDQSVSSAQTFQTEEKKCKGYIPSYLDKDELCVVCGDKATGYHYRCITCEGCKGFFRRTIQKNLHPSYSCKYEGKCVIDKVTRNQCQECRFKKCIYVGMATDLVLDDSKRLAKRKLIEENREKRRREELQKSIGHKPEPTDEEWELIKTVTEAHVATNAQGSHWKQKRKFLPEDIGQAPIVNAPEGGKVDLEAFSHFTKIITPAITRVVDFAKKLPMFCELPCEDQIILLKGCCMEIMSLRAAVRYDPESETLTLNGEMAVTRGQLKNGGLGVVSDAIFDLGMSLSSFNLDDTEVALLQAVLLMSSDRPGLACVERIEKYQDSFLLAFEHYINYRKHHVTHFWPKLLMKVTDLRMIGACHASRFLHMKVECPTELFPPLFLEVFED
structure (smiles),measurement,setting,value
CCCCCCC(C)O (stereo unspecified),outcome,[1],inactive
same,outcome,[2],inactive
same,outcome,[3],inactive
CC/C(=C(\c1ccccc1)c1ccc(OCCN(C)C)cc1)c1ccccc1,AC50,[4],56.9 µM (active) and 72.6 µM (active)
c1ccc2c(c1)-c1ccc3ccc4cccc5cc-2c1c3c45,AC50,[5],15.4 µM (active)
same,outcome,[6],inactive
same,outcome,[7],inactive
C#C[C@]1(O)CC[C@H]2[C@@H]3CCc4cc(O)ccc4[C@H]3CC[C@@]21C,outcome,[8],inactive
same,AC50,[9],38.3 µM (active)
same,outcome,[10],inactive
FC(F)(F)c1ccc(Cl)c(Cl)c1,outcome,[5],inactive
same,outcome,[7],inactive
CCO[Si](CC)(OCC)OCC,outcome,[5],inactive
same,outcome,[6],inactive
same,outcome,[7],inactive
CC(=O)N(C)C,outcome,[5],inactive
CCCCCCOc1ccc(O)cc1,AC50,[5],50 µM (active)
same,AC50,[6],27.7 µM (active)
same,AC50,[7],90 µM (active)
CC(C)(C)c1ccc(S)cc1,AC50,[4],16.3 µM (active)
CCCCCCCCOC(=O)c1ccc(O)cc1,AC50,[4],86.4 µM (active)
CC(C)(CO)CO,outcome,[6],inactive
O=C(O)C1=NN(c2ccc(S(=O)(=O)O)cc2)C(=O)C1,AC50,[4],57.6 µM (active)
CCOc1ccc(NC(C)=O)cc1,outcome,[5],inactive
same,outcome,[6],inactive
same,outcome,[7],inactive
CC(CCO)CC(C)(C)C (stereo unspecified),outcome,[5],inactive
same,outcome,[6],inactive
same,outcome,[7],inactive
COc1cc(OC)c2ccc(=O)oc2c1,outcome,[5],inactive
same,outcome,[7],inactive
COC(=O)c1cccc(C(=O)OC)c1,outcome,[5],inactive
same,outcome,[6],inactive
same,outcome,[7],inactive
CCC(C)(C)C1CCC(=O)CC1,outcome,[5],inactive
same,outcome,[6],inactive
same,outcome,[7],inactive
CC1COC(=O)O1 (stereo unspecified),outcome,[5],inactive
same,outcome,[6],inactive
CC(C)(C)c1cccc(O)c1,outcome,[5],inactive
same,AC50,[6],30.6 µM (active)
same,outcome,[7],inactive
OC[C@H]1O[C@@H](O[C@H]2[C@H](O)[C@@H](O)[C@H](O)O[C@@H]2CO)[C@H](O)[C@@H](O)[C@H]1O,outcome,[5],inactive
same,outcome,[7],inactive
CCCCCCCCCCOC(=O)c1ccccc1C(=O)OCCCCCCCC,outcome,[5],inactive
same,outcome,[6],inactive
